Measured potencies and affinities stand elsewhere. Activity calls are given as the source filed them.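 How the source made its calls: active means signal drop with fitted half-maximal dose at most twice the top valid dose, active in every repeat; inconclusive means repeats disagree, or flat partial inhibition, or poor fit; inactive means inactive in every repeat, including opposite effects.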
Each compound was assayed against Caspase-3 (Homo sapiens) (UniProt P42574) (assay: human caspase-3 protease activity blockade – biochemical, fluorescence, cherry-picked samples, selectivity assay for caspase-6 allosteric inhibitor project, dose response (AID 743291)). Settings: Recombinant caspase-3, Z-DEVD-R110 cleavage fluorescence; series mostly up to 35 µM.
Sequence of Caspase-3 (Homo sapiens) (P42574 whole entry, looked up): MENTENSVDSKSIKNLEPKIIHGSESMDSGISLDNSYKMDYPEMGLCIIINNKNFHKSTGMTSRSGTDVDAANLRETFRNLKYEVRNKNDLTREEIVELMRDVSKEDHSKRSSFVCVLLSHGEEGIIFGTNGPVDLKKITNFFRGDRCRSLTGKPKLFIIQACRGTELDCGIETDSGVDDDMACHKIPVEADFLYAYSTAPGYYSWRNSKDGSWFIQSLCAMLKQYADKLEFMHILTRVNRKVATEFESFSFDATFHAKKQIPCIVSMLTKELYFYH

outcome, inactive:
Oc1cc2c(cc1O)[C@H]1c3ccc(O)c(O)c3OC[C@@]1(O)C2
COCCn1c2nc(=O)n(-c3ccccc3)c(=O)c-2nc2ccccc21
COc1ccc(OC)c(Nc2cc3ccccc3c(=O)[nH]2)c1
COc1ccc(C(=O)OCC(=O)Nc2ncc([N+](=O)[O-])s2)cc1OC
CC(C)(C)c1ccc(NC(=O)COC(=O)c2ccc([N+](=O)[O-])s2)cc1
O=S(=O)(O)c1cc(O)c2cc(Nc3ccccc3)ccc2c1
CNS(=O)(=O)c1cccc(C(=O)OCC(=O)N2c3ccccc3NC(=O)C2(C)C)c1
NS(=O)(=O)c1ccc(NC(=O)COC(=O)c2ccc([N+](=O)[O-])s2)cc1
COc1cc(NC(C)CCCN)c2ncccc2c1 (stereo not drawn)
O=c1cc2c(=O)oc3cc(O)c(O)oc3c2c(O)c1O
COc1cc(NC(=O)COC(=O)c2ccc([N+](=O)[O-])s2)cc(OC)c1OC
CCCSC1=N/C(=C\c2ccc([N+](=O)[O-])o2)C(=O)S1
O=c1[nH]c(Nc2ccc(F)cc2)cc2ccccc12
COCCN(C(=O)COC(=O)c1cc2c(s1)CCC2)c1c(N)n(Cc2ccccc2)c(=O)[nH]c1=O
Nc1cc2nn(-c3ccccc3)nc2cc1Cl
O=C(COC(=O)c1ccc([N+](=O)[O-])s1)Nc1ccccc1
COc1cc(-c2ccc(Nc3ccccc3C(=O)O)c(OC)c2)ccc1Nc1ccccc1C(=O)O
O=C(Nc1ccc(S(=O)(=O)Nc2cnc3ccccc3n2)cc1)c1ccc(Cl)c([N+](=O)[O-])c1
O=C(O)CCc1ccc(-c2ccc(Br)cc2)n1CC(=O)O
O=c1c(O)cccc2cc(O)c(O)c(O)c12
O=C(C[C@@H]1C[C@H]2c3cc(NC(=O)NC4CCCCC4)ccc3O[C@H]2[C@H](CO)O1)NCc1ccccn1
Cc1cc(C=O)c(C)n1-c1cc(C(=O)O)cc(C(=O)O)c1
[O-][n+]1onc2c1CCc1c-2nn(-c2ccccc2Cl)[n+]1[O-]
COc1ccccc1NC(=O)COC(=O)c1ccc([N+](=O)[O-])s1
Cc1ccc(S(=O)c2ccc([N+](=O)[O-])c3nonc23)cc1 (stereo not drawn)
COc1ccc([N+](=O)[O-])cc1NC(=O)CCS(=O)(=O)c1ccc(Br)cc1
Cc1ccc(C)c(NC(=O)CN(C)C(=O)c2cccc(-n3cccc3)c2)c1
C/C(CC(=O)N1CCCC1)=N\NC(=O)c1cc2ccccc2cc1O
O=c1ccc2c(-c3ccccc3S(=O)(=O)O)c3ccc(O)c(O)c3oc-2c1O
COc1ccc(S(=O)(=O)Nc2cc(Sc3ncn[nH]3)c(O)c3ccccc23)cc1
CN(CC(=O)Nc1ccccc1Cl)C(=O)COC(=O)c1ccc([N+](=O)[O-])s1
O=C1CN(C(=O)COC(=O)c2ccc([N+](=O)[O-])s2)c2ccccc2N1
CCCN(C(=O)c1cccc(-n2cccc2)c1)c1c(N)n(Cc2ccccc2)c(=O)[nH]c1=O
CO[C@H]1CN(C)C(=O)c2cc(NC(C)=O)ccc2OC[C@@H](C)N(C(=O)CC2CC2)C[C@H]1C
CCOc1c(O)ccc(/C=C2\SC(=S)NC2=O)c1[N+](=O)[O-]
CCOC(=O)c1sc2nc(OCCN3CCOCC3)cc(C)c2c1N
CCOC(=O)[C@H](Cc1c[nH]c2ccccc12)NC(=O)CN=[N+]=[N-]
Cc1c(CCC(=O)O)c(=O)oc2c(C)c(OCc3ccccc3Cl)ccc12

— PubChem BioAssay AID743291 (Broad Institute, 2014)
